Measurements reported in PubChem BioAssay AID686970 (National Center for Advancing Translational Sciences (NCATS), 2013).
The whole screen tested about 360,000 compounds, of which about 6,000 (1.7%) were called active. About 8% were inconclusive and are not listed. Many of the other results were omitted from the sample, so actives are more common in it than they were. Values without a mark were called inactive. The call rests on the fitted dose curve; in most records, active means well fitted cell-killing curve with a large enough effect; inconclusive means small, poorly fitted or top-dose-only effect, or effect the other way; inactive means flat fitted curve, though single readings scatter.

Experiment: qHTS for induction of synthetic lethality in tumor cells producing 2HG: qHTS for the HT-1080-NT fibrosarcoma cell line;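 further: NT is the 2HG producing partner of a matched IDH1 knockdown line; nearly all actives have a fitted effect of over 55% in size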;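 on activity, negative = less viability: 0% = DMSO-treated cells and -100% = media-only wells without cells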
Conditions: HT-1080-NT fibrosarcoma viability, CellTiter-Glo ATP luminescence, 48 h; series mostly up to 46.1 µM; activity, negative = less viability: at the top concentration
In short: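 Luminescent CellTiter-Glo readout after 48 hours of compound exposure at 37 degrees C defined viability of HT-1080-NT cells. Activity was normalized to DMSO wells and cell-free media wells; concentration-response curves were fitted and assigned curve classes.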
Potency means the concentration at half of the fitted maximal effect.

Row | Structure (SMILES) | activity, negative = less viability [%] | Potency
1 | Cc1ccn2c(-c3csc(Nc4ccc(C(=O)O)cc4)n3)c(C)nc2c1 | -23.2 | 
2 | COc1ccc(C(=O)Nc2cccc(S(C)(=O)=O)c2)cc1 | 5.39 | 
3 | CN1CCN(CCCNC(=O)c2ccc(/C=C3\Oc4ccccc4N(Cc4ccc(Cl)cc4)C3=O)cc2)CC1 | -9.12 | 
4 | CCOC(=O)C1CCCN(C(=O)c2cc(-c3cccs3)oc2C)CC1 (configuration not stated) | -4.19 | 
5 | Clc1ccc(-c2cccc3nccn23)cc1 | 36.5 | 
6 | O=Nc1c(O)cc(O)c2ccccc12 | -1 | 
7 | COC(=O)[C@@]12C[C@@H](CC(=O)N3CCCCC3)C(=O)N(Cc3ccc4c(c3)OCO4)C1=CCC(C)(C)C2 | -21.7 | 
8 | Cc1ccc(C(=O)N2CCCc3ccccc32)c(Cl)c1 | -0.902 | 
9 | CSc1ccccc1NC(=O)COC(=O)CCCOc1ccc(C)cc1 | 3.43 | 
10 | CS(=O)(=O)Nc1cccc(-c2cn3ccccc3n2)c1 | 23.4 | 
11 | CN(c1ccccc1)S(=O)(=O)c1ccc(Cl)c(C(=O)NCCc2c[nH]c3ccccc23)c1 | -7.85 | 
12 | Cc1cc(=O)oc2cc(OCCC[n+]3ccccc3)ccc12 | 16 | 
13 | COc1cccc(CN(C)CC(O)COC(c2ccccc2)c2ccccc2C)c1 (configuration not stated) |  | 23.1 µM (active)
14 | Nc1nc(Nc2ccccc2F)nc(NC2CCCCC2)c1[N+](=O)[O-] |  | 16.4 µM (active)
15 | N=c1c2c(-c3ccccc3)c(-c3ccccc3)oc2ncn1Cc1ccco1 |  | 23.1 µM (active)
16 | CC(=O)Nc1ccc2nc(NC(=O)CS(=O)(=O)c3ccc(F)cc3)sc2c1 | -0.931 | 
17 | CCNC(=O)C1(C)CCCN(C(=O)c2ccc3ccccc3n2)C1 (configuration not stated) | 18.6 | 
18 | CC1(C)NC(=O)N(CC(=O)Nc2ccc(-c3ccccc3)cc2)C1=O | 13.6 | 
19 | O=C(NCc1cccnc1)c1cc(C2CCCN(C(=O)C3CCCCC3)C2)on1 (configuration not stated) | 16.2 | 
20 | C#CCOCCOCCOCCNc1nc(N2CCN(C(=O)CCCCCCCCCCNC(=O)[C@H]([C@@H](C)CC)n3cc(CCCCN=C(N)N)nn3)CC2)nc(N2CCN(C(=O)CCCCCCCCCCNC(=O)[C@H](CO)n3cc(CCCSC)nn3)CC2)n1 |  | 23.1 µM (active)
21 | COc1ccc(S(=O)(=O)NCCCc2ccccc2)cc1 | 8.15 | 
22 | CSc1nc2ccc(NC(=O)c3c(F)cccc3F)cc2s1 | 5.67 | 
23 | CC(=O)c1cccc(-c2cnc3c(NC=O)cc(-c4ccc(N5CCN(C)CC5)cc4)cn23)c1 | -28.5 | 
24 | CCCC(=O)N1CCC1(C)C(=O)NCc1ccc(SC)cc1 (configuration not stated) | 0.58 | 
25 | Cc1cc(NC(=O)CCC(=O)N(c2ccccc2)C(C(=O)NC2CCCC2)c2ccncc2)no1 (configuration not stated) | 17 | 
26 | COc1ccccc1NC1=NC(c2ccc(Cl)cc2)N=C(N)N1 (configuration not stated) |  | 10 µM (active)
27 | CN1CCN(CCCCOc2cccc3ccccc23)CC1 | -3.37 | 
